Results: PubChem BioAssay AID1159580 (chemical genetic matrix, 2015)
Screen size: about 5,500 compounds; about 2,000 (36%) were called active. Not shown: some 18% with an inconclusive outcome. Rule as the data show it: active = normalized growth mostly below about 0.91 (no sharp cut-off); inconclusive = no clear call, values can overlap the other calls; inactive = mostly above about 0.92. This is one part of the list.

Assay: chemical genetic growth profiling, strain panel (AID 1159580);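 also: tested at 20 µM; growth read once vehicle control cultures reached saturation at 30 °C; 1 = growth at the plate median or of vehicle wells; lower values mean less growth of the strain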
Conditions: S. cerevisiae deletion strains, growth OD

Measured: normalized growth

O=c1cc(-c2ccccc2)oc2cccc(O)c12
active: locus YBR023C, strain chs3, hits give low values 0.892 | locus YBR279W, strain paf1, hits give low values 0.931 | locus YDR137W, strain rgp1, hits give low values 0.716 | locus YDR195W, strain ref2 1.37 [resistant] | locus YDR392W, strain spt3, hits give low values 0.605 | locus YER155C, strain BEM2 (second series), hits give low values 0.506 | locus YGL253W, strain hxk2, hits give low values 0.859 | locus YHR142W, strain chs7, hits give low values 0.765 | locus YJL164C, strain tpk1, hits give low values 0.902 | locus YKL160W, strain elf1, hits give low values 0.872 | locus YLR221C, strain rsa3, hits give low values 0.883 | locus YLR262C, strain YPT6 (second series), hits give low values 0.78 | locus YLR320W, strain mms22, hits give low values 0.774 | locus YMR058W, strain fet3, hits give low values 0.888 | locus YNL071W, strain lat1, hits give low values 0.62 | locus YNL248C, strain rpa49, hits give low values 0.755 | locus YOR083W, strain WHI5, hits give low values 0.886 | locus YOR270C, strain vph1, hits give low values 0.66 | locus YPL051W, strain arl3, hits give low values 0.853 | locus YPL078C, strain atp4, hits give low values 0.807
inactive: locus YAL021C, strain ccr4, hits give low values 0.95 | locus YAL026C, strain drs2, hits give low values 0.93 | locus YAL030W, strain snc1, hits give low values 0.972 | locus YBL061C, strain skt5, hits give low values 0.938 | locus YBR009C, strain hhf1, hits give low values 0.969 | locus YBR171W, strain sec66, hits give low values 0.952 | locus YBR231C, strain swc5, hits give low values 0.943 | locus YCL011C, strain gbp2, hits give low values 0.967 | locus YCL016C, strain dcc1, hits give low values 0.938 | locus YCL061C, strain MRC1, hits give low values 0.969 | locus YCL069W, strain vba3, hits give low values 0.959 | locus YCR088W, strain abp1, hits give low values 0.972 | locus YDL005C, strain med2, hits give low values 0.994 | locus YDL040C, strain nat1, hits give low values 0.961 | locus YDR001C, strain nth1, hits give low values 0.961 | locus YDR069C, strain doa4, hits give low values 0.985 | locus YDR159W, strain sac3, hits give low values 1.03 | locus YDR297W, strain sur2, hits give low values 0.977 | locus YDR334W, strain swr1, hits give low values 0.964 | locus YDR335W, strain msn5, hits give low values 0.968 | locus YEL003W, strain gim4, hits give low values 0.981 | locus YEL037C, strain rad23, hits give low values 0.959 | locus YEL061C, strain CIN8 (second series), hits give low values 0.963 | locus YER015W, strain faa2, hits give low values 0.969 | locus YER016W, strain bim1, hits give low values 0.974 | locus YER111C, strain swi4, hits give low values 0.985 | locus YFR010W, strain ubp6, hits give low values 0.959 | locus YGL167C, strain pmr1, hits give low values 0.969 | locus YGL173C, strain kem1, hits give low values 0.946 | locus YGL227W, strain vid30, hits give low values 0.977 | locus YGL240W, strain doc1, hits give low values 0.924 | locus YHR013C, strain ard1, hits give low values 0.897 | locus YHR027C, strain rpn1, hits give low values 0.98 | locus YHR030C, strain SLT2, hits give low values 1.02 | locus YHR079C, strain IRE1, hits give low values 0.992 | locus YJL092W, strain hpr5, hits give low values 0.975 | locus YJL095W, strain BCK1 (second series), hits give low values 0.971 | locus YJL095W, strain BCK1, hits give low values 0.995 | locus YJL115W, strain asf1, hits give low values 0.979 | locus YJL129C, strain trk1, hits give low values 0.912 | locus YJL154C, strain vps35, hits give low values 0.981 | locus YJL166W, strain qcr8, hits give low values 0.908 | locus YJL187C, strain SWE1, hits give low values 0.966 | locus YJR066W, strain TOR1, hits give low values 0.923 | locus YKR026C, strain gcn3, hits give low values 0.969 | locus YKR091W, strain srl3, hits give low values 0.985 | locus YLL001W, strain dnm1, hits give low values 0.939 | locus YLL026W, hits give low values 0.972 | locus YLL041C, strain sdh2, hits give low values 0.97 | locus YLR027C, strain aat2, hits give low values 0.934 | locus YLR113W, strain HOG1, hits give low values 1.03 | locus YLR258W, strain gsy2, hits give low values 0.961 | locus YLR342W, strain FKS1, hits give low values 0.984 | locus YLR357W, strain rsc2, hits give low values 1.01 | locus YLR370C, strain arc18, hits give low values 0.964 | locus YLR384C, strain iki3, hits give low values 0.976 | locus YML120C, strain ndi1, hits give low values 0.917 | locus YMR125W, strain sto1, hits give low values 1 | locus YMR129W, hits give low values 0.979 | locus YMR205C, strain PFK2, hits give low values 0.972 | locus YMR231W, strain pep5, hits give low values 0.986 | locus YNL183C, strain NPR1, hits give low values 0.943 | locus YNL209W, strain ssb2, hits give low values 0.978 | locus YNL322C, strain KRE1 (second series), hits give low values 0.996 | locus YNR049C, strain mso1, hits give low values 0.965 | locus YOR001W, strain rrp6, hits give low values 0.911 | locus YOR070C, strain gyp1, hits give low values 0.937 | locus YOR080W, strain dia2, hits give low values 0.982 | locus YOR106W, strain vam3, hits give low values 0.923 | locus YOR231W, strain MKK1, hits give low values 1.01 | locus YOR265W, strain rbl2, hits give low values 0.954 | locus YOR290C, strain snf2, hits give low values 0.873 | locus YPL106C, strain sse1, hits give low values 0.973 | locus YPL240C, strain hsp82, hits give low values 0.974 | locus YPL256C, strain CLN2, hits give low values 1.05
